Screening results deposited in PubChem BioAssay by National Center for Advancing Translational Sciences (NCATS).
This is one part of a sample in which hits are shown more often than they occur.
FBPA Giardia inh: Giardia lamblia aldolase inhibition | purified Giardia FBPA | Potency, µM (top dose mostly 59.6 µM), actives largely listed as inhibitors | 290,000 compounds, 0.71% hits | A8B2U2; also: nearly all actives have a fitted effect of over 55% in size
Target sequence (A8B2U2 whole entry, looked up): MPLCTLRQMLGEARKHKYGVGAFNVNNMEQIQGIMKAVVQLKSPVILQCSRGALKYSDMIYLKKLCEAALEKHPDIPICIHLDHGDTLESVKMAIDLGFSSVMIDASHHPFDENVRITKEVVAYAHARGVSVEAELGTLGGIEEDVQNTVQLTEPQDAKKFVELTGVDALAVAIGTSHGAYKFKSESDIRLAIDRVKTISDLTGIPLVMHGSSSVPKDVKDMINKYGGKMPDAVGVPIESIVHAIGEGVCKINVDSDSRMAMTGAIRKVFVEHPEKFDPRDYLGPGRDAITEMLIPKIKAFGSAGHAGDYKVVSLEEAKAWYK
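40 nM FBPA preincubated 10 min at RT with compound (up to 57.5 uM final), then substrate plus GAPDH/TPI/NAD/arsenate coupling and diaphorase/resazurin added. Fluorescence read after 20 min at RT, 525/598 nm.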
RE007 growth inh: less growth of the S. pombe RE007 Vpr strain. AID 651644. 360,000 compounds, 0.21% hits. S. pombe RE007 Vpr strain, BacTiter-Glo ATP luminescence, 24 h. Potency, µM (titrated, usually from 92.2 µM), hits mostly inhibitors; active = well fitted falling curve with a large enough effect; inconclusive = small, poorly fitted or top-dose-only effect; inactive = no such curve, though single readings can be large or run the other way; also: nearly all actives have a fitted effect of over 50% in size
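Fission yeast RE007 carrying one integrated HIV-1 vpr copy, seeded at OD 0.01 in PMG+AL medium with 23 nL pinned compound. Grown 24 h at 30 degrees; viability read by BacTiter-Glo luminescence after 5 min.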
Shiga toxin inh: blocks Shiga toxin action in Vero cells | Vero cells, Shiga toxin protein synthesis inhibition reporter | inhibition, % at 38.7 µM | 290,000 compounds, 9.2% hits | AID 2315; in the data active = inhibition mostly above about 28%, no sharp cut-off; inactive = mostly below about 43%
Tb PYK inh: blocks Trypanosoma brucei pyruvate kinase. TbPYK enzyme, Kinase-Glo Plus ATP luminescence, 45 min. Potency, µM (doses to about 76.8 µM), actives largely listed as inhibitors. 410,000 compounds, 0.12% hits. AID 624173; also: nearly all actives have a fitted effect of over 50% in size
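Enzyme and substrate buffer are dispensed first and compound is pin-transferred. ADP at 130 uM final then starts the reaction, which runs 45 min at room temperature. Detection reagent is added for 10 min before luminescence is imaged.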
LmPK inhibitor: inhibitors of Leishmania mexicana pyruvate kinase | AID 1721 | 290,000 compounds, 0.37% hits | purified LmPK, Kinase-Glo ATP luminescence, 1 h | Potency, µM (series often up to 57.5 µM), most hits filed as inhibitors
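qHTS format; LmPK 0.1 nM; substrates PEP 0.5 mM and ADP 0.1 mM. One-hour room-temperature incubation, then coupled luciferase luminescence; 0.5 nM enzyme wells mark activation.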
CHX counter: counter-screen hit for Shiga toxin inhibitors, cycloheximide; cell reporter, cycloheximide protein synthesis inhibition counterscreen; max response, %; 300,000 compounds, 12% hits; in the data active = max response mostly above about 13%, no sharp cut-off; inactive = mostly below about 14%; also: read at 38.3 µM for the half of the compounds with a filed dose
Numbers stand for hits; [ ] = dose if it differs, or a comment. Unless noted, calls follow the shape of the dose curve; as a rule, active = well fitted curve in the direction sought with a large enough effect; inconclusive = small, poorly fitted or top-dose-only effect, or another doubt; inactive = no such curve, though single readings can be large; an effect the other way counts as inactive or inconclusive.

What do the screens show for `CCc1nnc(NC(=O)CSc2nnc(CNC(=O)c3cc(OC)c(OC)c(OC)c3)o2)s1`?
FBPA Giardia inh: inactive; RE007 growth inh: inactive; Shiga toxin inh: 96; Tb PYK inh: inactive; LmPK inhibitor: inactive[11.5 µM]; CHX counter: inactive

What do the screens show for `COC(=O)c1ccc(C(/C=C/[C@@H](C)C(=O)NCc2cc(C)n(C)n2)NC(=O)OCc2ccccc2)cc1` (some centres not stated)?
FBPA Giardia inh: inactive

What do the screens show for `COc1ccccc1C(=O)Nc1cc2ccccc2oc1=O`?
FBPA Giardia inh: inactive; RE007 growth inh: inactive; Shiga toxin inh: 43; Tb PYK inh: inactive; LmPK inhibitor: inactive; CHX counter: 19

What do the screens show for `Cc1ccc(-n2ncc3c(N4CCCC4)ncnc32)c(C)c1`?
FBPA Giardia inh: inactive; RE007 growth inh: inactive[3.69 µM]; Shiga toxin inh: inactive; LmPK inhibitor: inactive; CHX counter: inactive

What do the screens show for `CC(=O)Nc1nonc1-c1nnc(SCc2ccccc2F)n1C`?
Tb PYK inh: inactive

Results for COc1ccc(/C=C/c2nc(C#N)c(N3CCC(C)CC3)o2)cc1OC ?
Tb PYK inh: inactive

How did Cc1cc(=O)oc2cc(OCc3ccccc3)ccc12 do in these assays?
FBPA Giardia inh: inactive; RE007 growth inh: inactive; Shiga toxin inh: 86.9; Tb PYK inh: inactive; LmPK inhibitor: inactive; CHX counter: 61.0

How did O=C(NCCc1ccccc1)c1c[nH]c2c(F)cccc2c1=O do in these assays?
FBPA Giardia inh: inactive; RE007 growth inh: inactive; Shiga toxin inh: 28.6; Tb PYK inh: inactive; LmPK inhibitor: inactive; CHX counter: 23.2

What do the screens show for `COc1ccc(/C=N/N2CCN(c3ccccc3OC)CC2)cc1OC`?
FBPA Giardia inh: inactive; RE007 growth inh: inactive; Shiga toxin inh: inactive; Tb PYK inh: inactive; LmPK inhibitor: inactive; CHX counter: 16.5

How did Cc1ccc(/C=C2/SC(=Nc3ccc(F)cc3)NC2=O)s1 do in these assays?
FBPA Giardia inh: inactive; RE007 growth inh: inactive; Shiga toxin inh: inactive; Tb PYK inh: inactive; LmPK inhibitor: inactive; CHX counter: inactive

How did C[C@H]1Cc2c(-c3ccccc3)nc3c(c2CO1)CN(C(=O)c1cc(I)ccc1F)CC3 do in these assays?
FBPA Giardia inh: inactive[12.9 µM]; LmPK inhibitor: inactive[11.5 µM]

What do the screens show for `Cc1ccc(C(=O)NNC(=O)Cc2ccccc2)cc1`?
FBPA Giardia inh: inactive; RE007 growth inh: inactive; Shiga toxin inh: inactive; Tb PYK inh: inconclusive; LmPK inhibitor: inactive; CHX counter: 28

What do the screens show for `CCOC(=O)c1nn(-c2ccc(Cl)cc2C)ccc1=O`?
FBPA Giardia inh: inactive; RE007 growth inh: inactive; Shiga toxin inh: inactive; Tb PYK inh: inactive; LmPK inhibitor: inactive; CHX counter: inactive

Results for CCNC(=O)c1cc2ccccc2o1 ?
FBPA Giardia inh: inactive; RE007 growth inh: inactive; Shiga toxin inh: inactive; Tb PYK inh: inactive; LmPK inhibitor: inactive; CHX counter: inactive

How did Cc1ccc(NC(=O)N2CCCCCC2)cc1 do in these assays?
RE007 growth inh: inactive; Shiga toxin inh: 84; Tb PYK inh: inactive; LmPK inhibitor: inactive; CHX counter: 36

How did Cc1cc(=O)[nH]c(N=N/C(=N/Nc2ccc(O)cc2)c2ccccc2)n1 do in these assays?
FBPA Giardia inh: inconclusive; RE007 growth inh: inconclusive; Shiga toxin inh: 100.2; Tb PYK inh: inactive; LmPK inhibitor: inconclusive; CHX counter: 48.7

What do the screens show for `CS(=O)(=O)Nc1ccccc1C(=O)Nc1ccc2c(c1)OCCO2`?
FBPA Giardia inh: inactive; RE007 growth inh: inactive; Shiga toxin inh: inactive; Tb PYK inh: inactive; LmPK inhibitor: inactive; CHX counter: 15.2

Results for COc1ccc(NC(=O)c2coc(=O)c3ccccc23)cc1OC ?
Tb PYK inh: inactive

Results for Cc1cc(N/N=C/c2ccc(O)c(C)c2O)nc(-c2ccccc2O)n1 ?
FBPA Giardia inh: inactive; RE007 growth inh: inconclusive; Shiga toxin inh: inactive; Tb PYK inh: inactive; LmPK inhibitor: inactive; CHX counter: 25

Results for Cc1ccc(N=Nc2c(N)nn(-c3ccccc3)c2N)cc1 ?
FBPA Giardia inh: inactive; RE007 growth inh: inactive; Shiga toxin inh: 91; Tb PYK inh: inactive; LmPK inhibitor: inactive; CHX counter: 63

How did Cc1cc(/C=C2\SC(=S)N(Cc3ccco3)C2=O)c(C)n1-c1ccccc1 do in these assays?
FBPA Giardia inh: inactive; RE007 growth inh: inactive; Shiga toxin inh: 80; Tb PYK inh: inactive; LmPK inhibitor: inactive; CHX counter: 73

Results for COc1cc2c(cc1OC)C(COc1ccc3c(C)cc(=O)oc3c1)N(C(=O)c1ccccc1C)CC2 (configuration not stated) ?
Tb PYK inh: inactive

What do the screens show for `Cc1cccc(C(=O)NCC(=O)N2CCN(S(=O)(=O)c3ccccc3)CC2)c1`?
RE007 growth inh: inactive; Tb PYK inh: inactive

What do the screens show for `Cc1ccc(O)c(CO)n1`?
FBPA Giardia inh: inactive; RE007 growth inh: inactive; Shiga toxin inh: inactive; Tb PYK inh: inactive; LmPK inhibitor: inactive; CHX counter: inactive

Results for COc1ccccc1NC(=O)CSc1nnc(-c2ccc(NC(C)=O)cc2)n1C ?
FBPA Giardia inh: inactive; RE007 growth inh: inactive; Shiga toxin inh: inactive; Tb PYK inh: inconclusive; LmPK inhibitor: inactive; CHX counter: inactive

What do the screens show for `N#C/C(=C\Nc1ccccc1O)c1nc2ccccc2o1`?
FBPA Giardia inh: inactive; RE007 growth inh: inactive; Shiga toxin inh: 71; Tb PYK inh: inactive; LmPK inhibitor: inactive; CHX counter: 26

How did COc1cc(OC)c(C2CC(=O)N3CN(c4ccc(C)cc4)CSC3=C2C#N)cc1OC (configuration not stated) do in these assays?
FBPA Giardia inh: inconclusive; RE007 growth inh: inactive; Shiga toxin inh: 41; Tb PYK inh: 1.6µM; LmPK inhibitor: inactive; CHX counter: inactive

How did CN(Cc1ccccc1)C(=O)[C@H](Cc1ccc2ccccc2c1)NC(=O)[C@@H]1CCCN1C(=O)Nc1ccccc1[N+](=O)[O-] do in these assays?
FBPA Giardia inh: inactive; Shiga toxin inh: inactive; CHX counter: inactive

Results for COc1ccc(Nc2ncnc3sc(-c4ccccc4)cc23)cc1 ?
FBPA Giardia inh: inactive; RE007 growth inh: inactive; Shiga toxin inh: inactive; Tb PYK inh: inactive; LmPK inhibitor: inactive; CHX counter: inactive

What do the screens show for `C/C(=N\NC(=O)c1c(Br)c(C)nn1C)c1cccc(NC(=O)c2ccccc2C)c1`?
FBPA Giardia inh: inactive; RE007 growth inh: inactive; Shiga toxin inh: inactive; Tb PYK inh: inactive; LmPK inhibitor: inactive; CHX counter: inactive

What do the screens show for `COc1ccccc1N1CCN(C(=O)c2cc3c(=O)n(Cc4cccnc4)ccc3nc2C)CC1`?
Tb PYK inh: inactive

Results for S=C(Nc1ccc(Cl)cc1)N1CCCC1 ?
FBPA Giardia inh: inactive; Shiga toxin inh: inactive; Tb PYK inh: inactive; LmPK inhibitor: inactive; CHX counter: 30

Results for Clc1ccc(-c2cc(CN3CCOCC3)no2)cc1 ?
FBPA Giardia inh: inactive; RE007 growth inh: inactive; Shiga toxin inh: 118; Tb PYK inh: inactive; LmPK inhibitor: inactive; CHX counter: 54

Results for COC(=O)C1=C[C@@H](C(=O)OC)[C@@H]2C3=C(C(=O)C2(C)C)[C@H](C)n2c(=O)n(C)c(=O)n2[C@@H]3C1 ?
FBPA Giardia inh: inactive; Shiga toxin inh: inactive; CHX counter: inactive

Results for Cc1ccc2scc(N3CCN(C)CC3)c(=O)c2c1 ?
Shiga toxin inh: 82.8; Tb PYK inh: inactive; CHX counter: 47.8
